The record followed here is PubChem BioAssay AID686978 (National Center for Advancing Translational Sciences (NCATS), 2013).

Out of some 420,000 compounds screened, about 64,000 (15%) were called active. Inconclusive results (about 27%) are left out. Calls follow the shape of the dose curve; as a rule, active = well fitted inhibition curve with a large enough effect; inconclusive = small, poorly fitted or top-dose-only effect; inactive = flat fitted curve, though single readings scatter. Not all results are given here. Where a call stands in place of a potency, no number is given.
Potency is read from the fitted curve at half-maximal effect.

This experiment is described as follows: qHTS for Inhibitors of human tyrosyl-DNA phosphodiesterase 1 (TDP1): qHTS in cells in absence of CPT. Also: nearly all actives have a fitted effect of over 55% in size. The conditions noted are these: DT40 Tdp1-/- hTDP1 cells, no CPT, ATP luminescence, 48 h; activity change, negative = growth inhibition: at 46.2 µM (top of the series). The method, boiled down:
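DT40 Tdp1-/-;hTDP1 cells, no CPT (DMSO vehicle only), 400 cells/well; compounds pin-transferred; ≥48 hr, 37 °C; CellTiter-Glo 30 min RT dark, luminescence read.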
With `COc1ccc(F)cc1S(=O)(=O)NCC(c1ccc2c(c1)OCO2)N1CCN(C)CC1` (stereo not drawn), the Potency entry is “inactive”. The value for `CC1=C/C(=N\OS(=O)(=O)c2ccccc2)C=CC1=O` was 1 µM (active). On to `Oc1ccccc1CN1CCN(C(c2ccccc2)c2ccccc2)CC1`, for which the Potency is 16.4 µM (active). With `COc1cc(CNCc2ccc(OC)c3ccccc23)cc(OC)c1OC`, the Potency was 11.6 µM (active). As for `O=C(NCc1ccccc1)C1CCCN(S(=O)(=O)c2cccs2)C1` (stereo not drawn), the Potency entry was “inactive”. The value for `C/C(=N\Nc1ccc(Cl)nn1)c1ccccc1O` was 0.58 µM (active). For the compound `NC(=O)COC(=O)c1cc(S(=O)(=O)N2CCN(c3ccccc3)CC2)ccc1Cl`, the Potency result is “inactive”.

As to `COc1cccc(-n2c(SCC(=O)NC3CCCCC3)nc3n[nH]c(C)c3c2=N)c1`, the Potency was 18.4 µM (active). In the case of `C=CCn1c(-c2ccc(Cl)cc2)ccc(C#N)c1=O`, the Potency entry is “inactive”. In the case of `CCNC(=O)N1CCNC(=O)C1CC(=O)Nc1ccc(C(=O)OCC)cc1` (stereo not drawn), the Potency entry was “inactive”.

`CC(C)(C)CN1C(=O)C(=O)NC[C@H]1Cc1cccc2ccccc12`: the Potency result was “inactive”. In the case of `Cc1nnc(SC(C(=O)Nc2cc(Cl)cc(Cl)c2)c2ccccc2)[nH]c1=O` (stereo not drawn), the Potency result was “inactive”. The value for `Cc1c(C(=O)NCCN2C(=O)S/C(=C\c3cccs3)C2=O)cccc1[N+](=O)[O-]` was “inactive”; that for `Cc1cccc(NC(=O)CN2C(=O)c3ccccc3C2=O)c1C` was “inactive”. The value for `CCC(C)C(CO)NC(=O)/C=C/[C@H]1O[C@@H](n2cnc3c(NC(=O)c4ccccc4)ncnc32)[C@H](O)[C@@H]1O` (stereo partly drawn) was “inactive”; that for `CC(/C=C/C1(O)C(C)CC(=O)CC1(C)C)OC1OC(CO)C(O)C(O)C1O` (stereo not drawn) was “inactive”; that for `CCO/C=C1\C(=O)N(c2ccc(OCC)cc2)C(=O)c2ccccc21` was “inactive”.

In the case of `Cc1ccc(Cl)cc1NC(=O)C1CCN(S(C)(=O)=O)CC1`, the Potency result was “inactive”. The value for `COc1ccc2oc(C(=O)NCC(Cc3ccccc3)N(C)C)c(C)c2c1` (stereo not drawn) was “inactive”; that for `COc1ccc(CNC(=O)C2CCN(S(C)(=O)=O)CC2)cc1` was “inactive”. The value for `c1n[nH]c(NCc2ccc3c(c2)OCO3)n1` was “inactive”. The value for `COc1cccc(OC)c1C(=O)Nc1c(C(=O)N2CCN(c3ccccn3)CC2)oc2ccccc12` was 25.9 µM (active); that for `COCCN1CCn2c(nc3cc(NS(C)(=O)=O)ccc32)C1` was “inactive”; that for `COC(=O)C1C(=O)NCC1c1ccc(OC)cc1` (stereo not drawn) was “inactive”. As for `CCN(CC)CCN1C(=O)C2C(C(=O)Nc3ccc(Br)cc3)C3C=CC2(O3)C1C(=O)NC1CCCCC1` (stereo not drawn), the Potency entry is “inactive”. Consider `CC(C)(CNC(=O)Cc1ccc(Cl)cc1Cl)N1CCOCC1`, for which the Potency result is “inactive”. The value for `O=[N+]([O-])c1c(NCCO)cc(Sc2nc3ccccc3s2)c2nonc12` was 1.03 µM (active).

As for `O=c1c(-c2ccccc2)cnc2n1CCS2`, the Potency entry is “inactive”.

Consider `CNc1nccc(-c2ccc(Cl)cc2)c1C#N`, for which the Potency entry was “inactive”.

Consider `CCOc1ccc(/C=C(/NC(=O)c2ccccc2)C(=O)NCCC(=O)O)cc1`, for which the Potency entry is “inactive”. The value for `O=C(Nc1nnc(CCc2ccccc2)s1)C1CCCO1` (stereo not drawn) was “inactive”; that for `Cc1oc2cc3oc(=O)ccc3cc2c1C` was “inactive”. The value for `COc1cccc(-c2ccc(SCC(=O)N3CCN(c4ccccc4)CC3)nn2)c1` was 16.4 µM (active).
